# Screening results: PubChem BioAssay, National Center for Advancing Translational Sciences (NCATS)
# Hits are enriched below; roughly 1.7% of the tested compounds scored in any of these assays.
# FBPA coupling cs – inhibits coupling enzyme system, counter-screen for aldolase hits | AID 2472 | 290,000 compounds, 0.67% hits | coupling enzyme system counterscreen, AmpLite Red fluorescence | activity change, negative = inhibition, % at 58.2 µM, hits read low; in the data active = activity change below about -30%
#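 Counterscreen of the coupled detection system alone, without aldolase: glyceraldehyde-3-phosphate coupling enzymes plus AmpLite Red readout. Compounds at 57.5 uM final, 10 min RT preincubation, 20 min RT reaction, fluorescence 525/598 nm.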
# KCNH2 3.1 inh – KCNH2 3.1 (human) potassium channel inhibition; U2OS KCNH2 3.1, thallium flux FluxOr; hits give low values; 340,000 compounds, 0.95% hits; activity change, % (tested at about 1.8 µM);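 active = maximum activity change below -70%; inconclusive = maximum activity change from -70% to -50%; inactive = maximum activity change above -50%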;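 note: thallium influx rate constant from kinetic fluorescence after stimulation buffer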
#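 Kinetic fluorescence (2 min after stimulation buffer) measures Tl+ influx through KCNH2 3.1 expressed by viral transduction in U2OS cells; the rate constant is normalized against DMSO controls serving as positive and negative references.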
# USP1-UAF1 inh – inhibitors of human USP1/UAF1 deubiquitinase; AID 743255; recombinant USP1/UAF1, Ub-Rhodamine cleavage fluorescence; 390,000 compounds, 0.23% hits; Potency, µM (highest dose often 57.1 µM), for inactives: at the top dose activity change, negative = inhibition, hits mostly inhibitors; O94782; active = well fitted inhibition curve with a large enough effect; inconclusive = small, poorly fitted or top-dose-only effect; inactive = no such curve, though single readings can be large or run the other way; note: potency is the fitted concentration of half-maximal effect; nearly all actives have a fitted effect of over 60% in size
#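 High-throughput fluorogenic screen: 1nM USP1/UAF1 complex, Ub-Rho substrate 150nM final, 50mM HEPES pH 7.8 with 0.5mM EDTA, 0.1 mg/ml BSA, 1mM TCEP and 0.01% Tween-20.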
# KCNH2 WT inh – blocks the wildtype human KCNH2 potassium channel; Q12809; U2OS, BacMam KCNH2, thallium flux FluxOr; hits give low values; activity change, % at 1.84 µM; 340,000 compounds, 0.37% hits; AID 720551;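 active = maximum activity change below -70%; inconclusive = maximum activity change between -70% and -50%; inactive = maximum activity change above -50%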
#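 U2OS cells were transduced with wild-type KCNH2 virus (2.03 x 10^8 / mL) for 4 h at room temperature, then cultured overnight at 37 C. Thallium flux was read with FluxOr dye. Rate constants were normalized to DMSO controls.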
# Giardia killer – Giardia lamblia killing. Giardia lamblia trophozoite viability. activity change, % at 7.66 µM, hits read low. AID 540267. 340,000 compounds, 0.15% hits; in the data active = activity change below about -80%; inconclusive = between about -30% and that limit;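 note: parasites exposed to compound for two days anaerobically before the ATP read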
#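 Viability, read as ATP luminescence: trophozoites at 100 cells/well, compound added, 48 hrs anaerobic at 37 deg C, then 15-30 min room-temperature development before reading.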
# The depositor's hits bear a star; i = inactive; ? = inconclusive; / = no result given. % is set by controls: 0 for no effect and ±100 for the full control effect.
SMILES,FBPA coupling cs,KCNH2 3.1 inh,USP1-UAF1 inh,KCNH2 WT inh,Giardia killer
Cc1cccc(C)c1NC(=O)c1ccccc1C(=O)O,/,-4,-24%,8,-12
CCC(=O)OCC(=O)Nc1cc(C)c(C)cc1[N+](=O)[O-],3,-4,-26%,3,-21
COc1ccc(CN2C3CCC2CC(NC(=O)c2cccc(F)c2)C3)cc1 (configuration not stated),2,-84*,-21%,-26,3
COCCN1CCN(Cc2cn(C)nc2-c2cccc(Cl)c2)CC1,3,5,-12%,3,-17
CCCSc1nc2c(cnn2-c2ccc(C)c(C)c2)c(=O)[nH]1,2,-123*,?,4,?
Cc1ccc(C)c(N2CCN(CCCNC(=O)C3COc4ccccc4C3)CC2)c1 (configuration not stated),/,/,-16%,/,/
O=[N+]([O-])c1cccc(/C([O-])=C(/C(=S)Nc2cccc3ccccc23)[n+]2ccccc2)c1,-42*,/,-22%,-13,-26
O=C(O)c1ccc(CNc2ncnc3nc[nH]c23)cc1,/,/,/,/,18
CNC(=O)C1CN(C(=O)c2nn(Cc3ccccc3)c(=O)c3ccccc23)c2ccccc2O1 (configuration not stated),/,-18,-7%,-5,/
CC(=O)NCCNc1ncnc2ccc(-c3ccccc3C)cc12,-2,/,/,/,/
Cc1ccc(/C=[N+](\[O-])c2ccc(N(C)C)cc2)c2nsnc12,-41*,4,?,-2,7
COc1cc(CNc2ccc3[nH]c(=O)[nH]c3c2)cc(Br)c1OCC(=O)NC(C)(C)C,-3,-3,-3%,-17,2
Cc1ccc(Sc2ccc(CN3CCCC3)cc2[N+](=O)[O-])cc1,1,-93*,-10%,17,-14
Cc1ccc(C2c3[nH]c4ccccc4c3CCN2C(=O)CCC2CCCC2)cc1 (configuration not stated),/,/,-26%,/,/
CCCn1cc(S(=O)(=O)c2cccc(Cl)c2)c(=O)c2cc(F)c(N3CCOCC3)cc21,/,/,-15%,/,/
COc1cc(OC)cc(-c2nnc(Nc3nc4c(F)cccc4s3)o2)c1,-1,12,?,2,19
O=C(N/N=C/c1cccc(Oc2ccccc2)c1)c1ccccc1Br,-32*,2,1%,-18,-20
S=C(NCCCN1CCOCC1)N1CCN(c2nc(-c3ccc(Cl)cc3)cs2)CC1,4,-71*,-8%,-13,-2
O=[N+]([O-])c1ccc(C(O)CN2CCN(C/C=C/c3ccccc3)CC2)cc1 (configuration not stated),-1,-113*,-16%,-94*,12
O=C(Cn1c(=O)n(Cc2nc(-c3ccccc3)no2)c(=O)c2ccccc21)Nc1cccc(C(F)(F)F)c1,/,/,-21%,/,/
CCSc1nnc(-c2ccncc2)o1,/,-3,-1%,-10,-12
Cc1ccc2c(c1C)-c1c(ccc(C)c1C)C(=O)C2=O,/,1,8.9µM*,-6,-8
C#CCN(C[C@H]1[C@H](OC(=O)NCc2ccco2)[C@H](OC(=O)NCc2ccco2)C[C@@H](C(=O)OC)[C@H]1C(=O)OC)S(=O)(=O)c1ccc(C)cc1,/,-4,-18%,8,/
COc1cccc(NC2=C(NCCO)C(=O)c3ccccc3C2=O)c1,-30*,19,?,-1,12
O=C(Nc1ccnn1C1CCN(Cc2ccc(Cl)cc2)CC1)C1CCCC1,/,-44,-14%,55,-3
SMILES,FBPA coupling cs,KCNH2 3.1 inh,USP1-UAF1 inh,KCNH2 WT inh,Giardia killer
O=C1C=C(Nc2ccc(O)cc2)C(=O)c2ccccc21,-16,-20,-27%,3,-14
CCC(CC)c1nnc(NC(=O)CC(C)c2ccccc2)s1 (configuration not stated),1,-72*,-24%,-5,-15
CCC[N+](CC#Cc1ccccc1)(CCC)CC(=O)OC,4,5,-12%,5,-2
CCCC(=O)N1CCN(Cc2ccc3c(c2)OCO3)CC1,-2,-4,3%,0,14
CCCCCCCN1C(N(C)C)=NC[C@@H]1Cc1ccccc1,/,-90*,-24%,-42,-2
CC(C)N(C)C(=O)c1ccc(OC2CCN(CCc3ccccc3)CC2)cc1,2,-87*,-17%,14,5
CCOC(=O)C1(CCOc2ccccc2)CCN(Cc2cccs2)CC1,0,-86*,-13%,?,3
O=C(NNC(=O)c1ccccc1O)c1ccc(S(=O)(=O)Nc2ccccc2)cc1,/,5,-8%,-88*,8
O=C(NNS(=O)(=O)c1ccc([N+](=O)[O-])cc1)c1ccccc1,/,11,-16%,5,7
CC1CCN(c2oc(-c3cccs3)nc2S(=O)(=O)c2ccc(Cl)cc2)CC1,/,/,-6%,/,/
O=S(=O)(Nc1cccc2cccnc12)c1cccs1,/,/,/,/,-13
COc1ccccc1C(=O)NC(=O)OCCn1c(C)cnc1[N+](=O)[O-],0,24,-8%,0,-82*
CCOc1cc(CNc2ccc(O)cc2)ccc1OCc1ccc(Cl)cc1Cl,-52*,-9,8.9µM*,0,14
Cc1cc(C)c2sc(N(CCN(C)C)C(=O)c3c(F)cccc3F)nc2c1,0,4,-7%,9,-2
CCOC(=O)C1(CCOc2ccccc2)CCN(Cc2ccc(C(=O)OC)cc2)CC1,0,-88*,-15%,8,-9
Cc1ccc(Cc2nc3ccccc3nc2SCC(=O)NCc2ccc(F)cc2)cc1,/,/,-23%,/,/
COc1ccc(C(CCNCc2ccccc2)c2ccc(F)cc2)cc1 (configuration not stated),2,-75*,-1%,-15,7
COc1ccc(-c2cc(C3CCN(Cc4cccc(C(F)(F)F)c4)CC3)[nH]n2)cc1,0,/,-4%,47,-8
O=C(C1=C[C@@H](c2ccc(C(F)(F)F)cc2)C[C@@H](OCCCCO)O1)N1CCN(Cc2ccccc2)CC1,1,-123*,-21%,1,-23
Cc1nn(Cc2ccc([N+](=O)[O-])cc2)c(=O)n1-c1ccc(Cl)cc1,-1,-78*,-12%,3,-14
COc1ccc2c(C)cc(N3CCOCC3)nc2c1,0,/,-9%,8,-11
CC1CC(C)(C)NC(C)c2ccccc21 (configuration not stated),7,-15,6%,-1,20
Cc1cccc(C)c1NC(=O)CN(Cc1ccc(Br)cc1)S(=O)(=O)c1ccccc1,/,/,-23%,/,/
CCC(Sc1ncc(S(=O)(=O)c2ccc(Cl)cc2)c(=O)[nH]1)C(=O)Nc1ccc(OC)cc1 (configuration not stated),/,/,-13%,/,/
C=CCN1c2ccccc2[C@]23C[C@@H](C(=O)OC)N(S(=O)(=O)c4ccc(Br)cc4)C2=NC(C(=O)OC)=C(C(=O)OC)[C@H]13,3,/,/,/,/
CCC[N+](CC#Cc1ccccc1)(CCC)CC(=O)OCC,4,-71*,-6%,23,-16
COc1cc(OC)c(Nc2nc3ccc(C(=O)c4ccccc4)cc3n3c(C)nnc23)cc1Cl,/,/,-12%,/,/
COc1ccc(CNC(=O)c2ccc(CNS(=O)(=O)c3ccc(F)cc3)cc2)cc1,/,/,-6%,/,/
